# Assay outcomes as filed in PubChem.
# AID inh – blocks human AID cytidine deaminase activity; Q9GZX7; 0.32% of 91,000 active; AID deamination FRET fluorescence, UDG-coupled, 4 h; AID 1347428; Potency, µM (series often up to 115 µM), usual class: inhibitors; note: nearly all actives have a fitted effect of over 25% in size
# Target sequence (Q9GZX7 whole entry, looked up): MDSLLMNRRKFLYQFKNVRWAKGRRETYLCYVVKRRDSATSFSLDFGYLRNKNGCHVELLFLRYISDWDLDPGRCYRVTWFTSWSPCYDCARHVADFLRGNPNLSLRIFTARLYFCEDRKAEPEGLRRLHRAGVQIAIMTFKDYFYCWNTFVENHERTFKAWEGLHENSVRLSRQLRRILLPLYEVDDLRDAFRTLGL
# UDG counter – blocks uracil-DNA glycosylase in AID counter-screen | FRET deamination/UDG coupled assay, UDG read, 4 h | Potency, µM (titrated, usually from 115 µM), inactives show at the highest dose activity change, negative = inhibition, hits mostly inhibitors | 0.14% of 91,000 active; note: nearly all actives have a fitted effect of over 65% in size
# * marks the source's active call; other numbers are inactive results; i = inactive; ? = inconclusive; [ ] = remark or other dose. An excerpt weighted towards active compounds, which were near 0.47% of everything screened. Calls come from the whole dose curve; as a rule, active = well fitted curve in the direction sought with a large enough effect; inconclusive = small, poorly fitted or top-dose-only effect, or another doubt; inactive = no such curve, though single readings can be large; an effect the other way counts as inactive or inconclusive. % is set by controls: 0 for no effect and ±100 for the full control effect; potency is the fitted concentration of half-maximal effect.
SMILES,AID inh,UDG counter
CCN(CC)C(=O)CSc1nc(-c2ccc(C)cc2)nc2c1Cc1c(CO)cnc(C)c1O2,45µM*,5%
Cc1cccc(N2CCN(C(=O)c3c4c(nc5ccccc35)C(=O)N(C3CCCCC3)C4)CC2)c1C,28µM*,0%
COCCCNC(=O)c1oc2c(c1C)-c1nn(Cc3ccc(Cl)cc3)cc1CC2,i,-14%[57.5 µM]
COc1ccc(CC(=O)NC(C)c2nnc(SCC(=O)c3ccc(Cl)cc3Cl)n2C)cc1 (stereo unspecified),i,0%
Cc1ccc(Cl)cc1N1CCN(C(=O)c2cnc(N3CCOCC3)c3ccccc23)CC1,22µM*,?
COc1ccc(NC(=O)Nc2cn(CC(C)C)c(=O)c3ccccc23)c(OC)c1,i,-18%
Cc1cc(NC(=O)c2oc3c(c2C)-c2[nH]ncc2CC3)ccc1Br,35µM*,-17%[57.5 µM]
COC(=O)c1ccc(CNC(=O)c2ccc(C(C)C)cc2)cc1,i,-3%
COc1cc(NC(=O)CC(c2ccc(C)cc2)N2Cc3ccccc3C2=O)cc(OC)c1 (stereo unspecified),45µM*,-24%
Cc1ccc(Cl)cc1N(C)C(=O)c1cnc(N2CCOCC2)c2ccccc12,i,51%
COc1cccc(-c2cc(=O)[nH]c(Nc3nc(C)c4ccccc4n3)n2)c1,22µM*,-9%
CCOc1ccc(-n2c(C)nc3cc(C(=O)NCCC4=CCCCC4)ccc32)cc1,i,0%
Cc1cc(N(CCO)Cc2ccccc2)n2nc(-c3ccc(C(C)(C)C)cc3)nc2n1,i,-2%
COc1ccc(CNC(=O)c2cnc3sc(N4CCCC4)nn3c2=O)cc1OC,i,-9%
CCOc1ccc(CNC(=O)c2sc3ncnc(N(C)C4CCCCC4)c3c2C)cc1,?,-15%
CCOc1cc(CNc2ccc(O)cc2)cc(Br)c1OCc1ccccc1,i,-13%
Cc1ccc(-c2noc(CSc3nnc(C4CC4)n3-c3ccccc3)n2)cc1,i,89µM*
CCOc1ccc(-c2nc(CSCC(=O)N3CCN(c4cccc(C(F)(F)F)c4)CC3)c(C)o2)cc1,32µM*,29%
CCOc1ccc(-c2nc(CSCC(=O)N3CCN(c4ccc(F)cc4)CC3)c(C)o2)cc1,i,-9%
Cn1c(=O)c2c(-c3ccc(Br)cc3)n(CCc3ccccc3)cc2n(C)c1=O,40µM*,0%
COc1ccc(-c2noc(CSc3nnc(C)n3-c3ccc(F)cc3)n2)cc1,i,79µM*
CCC1=Nc2cc(C(=O)NCc3ccccc3Cl)ccc2Sc2ccc(C)cc21,i,-6%
N#Cc1ccccc1OCc1ccccc1,i,0%
Fc1ccc(/C=N/Nc2cc(C(F)(F)F)ccc2Cl)c(F)c1,i,-4%
Cc1ccc(CN(Cc2ccco2)C(=O)COc2c(C)cc(C)cc2C)cc1,?,-30%
SMILES,AID inh,UDG counter
O=C(CC1N=C2c3ccccc3N=C(SCc3ccccc3F)N2C1=O)NCCc1ccccc1 (stereo unspecified),35µM*,?
COc1c(Cl)cc(C(=O)N(Cc2ccc(C)o2)C2CCS(=O)(=O)C2)cc1Cl (stereo unspecified),i,89µM*
CC(C)CCn1c(C2CC(=O)N(Cc3ccc(F)cc3)C2)nc2ccccc21 (stereo unspecified),i,-1%
COc1ccc(N2CCN(C(=O)C3CCN(Cc4nc(-c5ccc(Cl)cc5)oc4C)CC3)CC2)cc1,i,-7%
COc1cccc(-c2cc(C(F)(F)F)nc(NCc3ccc(F)cc3)n2)c1,?,-16%
Oc1ccc(NCc2ccc(OCc3ccccc3)cc2)cc1,2.8µM*,-23%
N#Cc1ccccc1NC(=O)c1ccccc1Oc1ccccc1,i,0%
Cc1cccc(N(C)S(=O)(=O)c2cc(-c3cnc(C4CC4)o3)ccc2C)c1,?,79µM*
Cc1ccc(NC(=S)NNC=O)cc1Cl,i,-1%
CCCCOc1ccc(C(=O)NCCc2csc(-c3cccc(F)c3)n2)cc1,i,5%
CCOc1ccc(-n2c(SCc3nc(-c4ccccc4C)no3)nnc2-c2ccccc2)cc1,i,8%
O=C(/C=C/c1ccc(-c2ccccc2Cl)o1)c1ccc2ccccc2c1,i,-5%
CCOC(=O)c1cccc(NC(=O)c2oc3c(c2C)-c2[nH]ncc2CC3)c1,?,-20%[57.5 µM]
CC(C)(C)OC(=O)N1CCC(c2c(C(=O)N3CCN(c4ccccc4F)CC3)cnn2-c2ccccc2Cl)CC1,50µM*,?
Cc1nc2cc(F)ccc2cc1C(=O)NCC1COc2ccccc2O1 (stereo unspecified),i,-5%
Cc1oc(-c2ccc(Cl)cc2)nc1CS(=O)CC(=O)N1CCN(c2cccc(C(F)(F)F)c2)CC1 (stereo unspecified),?,-11%[57.5 µM]
CC(=O)Nc1ccc(C)c(NC(=O)C2(c3ccc(F)cc3)CC2)c1,i,-4%
COc1ccc(-c2c(C#N)c(SCC(=O)Nc3ccccc3C)nc(C)c2C(=O)Nc2ccc(Cl)cc2)cc1,i,?
Cc1cccc(CN2CCC(CNc3ncnc4onc(-c5ccc(Cl)cc5)c34)CC2)c1,20µM*,-22%
CSc1cccc(N2CC(C(=O)Nc3cc(Cl)ccc3-n3cncn3)CC2=O)c1 (stereo unspecified),i,-11%
Clc1cccc(CSc2nc3ncccc3o2)c1,i,3%
CCn1cc2nc(SCc3cccc(C(F)(F)F)c3)n(Cc3ccc(Cl)cc3)c(=O)c2n1,25µM*,-29%
Cc1cc(=O)n(Cc2ccc(F)cc2Cl)c2c1c(C)nn2-c1ccccc1,i,38%
N#C/C(=C\C=C\c1ccco1)C(=O)NC1CCCCCC1,i,-4%
C=C(Cl)COC(=O)c1ccc2c(c1)NC(=O)C(C)S2 (stereo unspecified),i,-14%
SMILES,AID inh,UDG counter
COc1ccc(C(=O)N(Cc2ccco2)Cc2ccc(C)o2)cc1,i,13%[57.5 µM]
COc1cccc(CNC(=O)CN2C(=O)N(c3ccccc3C)S(=O)(=O)c3ccccc32)c1,i,-10%
COc1ccc(S(=O)(=O)N(CC(=O)Nc2cc(C)cc(C)c2)c2ccc(Cl)cc2)cc1,i,-1%
COc1ccc(N(C(=O)c2ccccc2C)S(=O)(=O)c2ccc(C)cc2)cc1,?,79µM*
NC(=O)COc1ccc(C2CC(=O)Nc3nc(N4CCCCC4)sc32)cc1 (stereo unspecified),22µM*,-15%
CC(C)(O)C#Cc1ccc(C(=O)NCc2ccccc2)cc1,i,-6%
N#Cc1ccc(NCc2ccccc2Cl)cc1,i,-3%
COc1ccc(OC)c(NC(=O)N2CC3CCCN3c3ccccc32)c1 (stereo unspecified),20µM*,?
O=C(Cc1cn2ccsc2n1)Nc1ccc(S(=O)(=O)N2CCCC2)cc1,i,0%
O=C(CSc1nnc(-c2ccco2)n1C1CCCCC1)N1CCN(c2ncccn2)CC1,i,6%
CCOc1ccc(S(=O)(=O)Nc2nc3ccccc3nc2Nc2ccc(OC)cc2)cc1,?,-1%
O=C(Nc1cccc(C(F)(F)F)c1)C1CCN(S(=O)(=O)c2cccs2)CC1,?,79µM*
CCCNc1c(NC(=O)Nc2ccc(Cl)cc2)c(=O)oc2ccccc12,i,-2%
OC(COc1ccccc1)CN1CCN(c2nccs2)CC1 (stereo unspecified),i,-8%
Fc1ccc(N/N=C/c2cccc(Cl)c2)c(F)c1,i,-11%
COc1ccccc1N1CCN(CCCNC(=O)c2cnn(-c3ccc(C)c(C)c3)c2C2CCN(C(=O)OC(C)(C)C)CC2)CC1,50µM*,12%
C#CCNC(=O)C(CCSC)NC(=O)c1ccc2ccccc2n1 (stereo unspecified),i,4%
